Assay [1] is described as follows: resazurin metabolic signal in HepG2 cells – cell-based, resazurin fluorescence, 24 h, PK04 Diversity Set, profiling panel (AID 1172). As to conditions: HepG2 viability, higher = more signal. (Resazurin is reduced to fluorescent resorufin, in cell work by metabolically active cells.)
The nature of assay [2]: budding yeast growth changes without added modifier – OD600, strain BY4716, 24 h, basal condition, primary screen (AID 1173). As to conditions: S. cerevisiae BY4716 growth, OD600, 24 h; higher = more signal, called active from +8 up or from −8 down.
Assay [3] can be described thus: viability profiling in MM1S myeloma cells – cell-based, resazurin fluorescence, basal, 24 h, PK04 Diversity Set, profiling panel (AID 1174).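 Also: MM1S multiple myeloma cell line.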 Particulars: higher = more signal, called active from +8 up or from −8 down.
Assay [4] addresses Dihydroorotate dehydrogenase (quinone), mitochondrial (Plasmodium falciparum (isolate 3D7)) (UniProt Q08210). The assay is described as follows: inhibition of P. falciparum DHODH – biochemical, C-terminal His tag, absorbance 600 nm, primary screen (AID 1175).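 Also: recombinant parasite enzyme with a five histidine tag at its C terminus.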 Particulars: PfDHODH enzyme, DCIP absorbance 600 nm; higher = more signal, called active from +8 up or from −8 down.
The nature of assay [5]: inhibition of PAO1 biofilm formation – strain PAO1, LB-PBS medium, absorbance 600 nm, primary screen (AID 1176). Particulars: P. aeruginosa PAO1 growth/biofilm, A600, 12 h; higher = more signal.
Assay [6] is described as follows: growth modulation of vineyard yeast isolate – strain RM11-1a, OD600, basal, 24 h, primary screen (AID 1177).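 Also: cultures grown under basal conditions with no added stressor.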 As to conditions: S. cerevisiae RM11-1a growth, OD600, 24 h; higher = more signal, called active from +8 up or from −8 down.
A short description of assay [7]: growth of efflux-deficient E. coli DRC39 – strain DRC39, OD650, 24 h, E. coli filamentation inducers, primary screen (AID 1178).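 Also: growth measured as culture turbidity by optical density at 650 nm.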 Particulars: E. coli DRC39 acrAB, higher = more signal, called active from +8 up or from −8 down.
Assay [8] in a line: growth of efflux-deficient E. coli DRC39 – strain DRC39, OD650, 48 h, E. coli filamentation inducers, primary screen (AID 1179).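 Also: screen aims at cell division blockers that make cells filament.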 Particulars: E. coli DRC39 delta-acrAB growth, higher = more signal, called active from +8 up or from −8 down.
Assay [9] can be described thus: viability profiling in RPMI8226 myeloma cells – cell-based, resazurin fluorescence, basal, 24 h, PK04 Diversity Set, profiling panel (AID 1180).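 Also: RPMI8826 multiple myeloma cell line at 5000 cells per well.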 Particulars: higher = more signal.
In assay [10] the target is E3 ubiquitin-protein ligase XIAP (Homo sapiens) (UniProt P98170). The assay is described as follows: small molecules binding XIAP protein – biophysical, small-molecule microarray, fluorescence 635 nm, primary screen (AID 1181).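 Also: score merges 667 nm emission and signal to noise over triplicate slides.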 As to conditions: higher = more signal.
Assay [11] has as its system XIP peptide (Xip251-270) binding. Briefly: XIP fragment 251-270 binding compounds – biochemical, small-molecule microarray, fluorescence 635/667 nm, 0.1 µg/mL protein, primary screen (AID 1182). Particulars: fluorescent protein binding, 635 nm, higher = more signal, called active from +8 up or from −8 down.
In assay [12] the test system is XIP peptide (Xip251-270). The assay is described as follows: compounds binding XIP fragment 251-270 – biochemical, small-molecule microarray, fluorescence 635/667 nm, 0.5 µg/mL protein, primary screen (AID 1183). As to conditions: fluorescence 635 nm, higher = more signal.
The nature of assay [13]: blood-stage malaria parasite viability loss – strain 3D7, DAPI fluorescence, 100 nL, primary screen (AID 1184).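 Also: parasites grown inside human red blood cells in medium with human serum.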 As to conditions: P. falciparum 3D7 growth, 3 d, higher = more signal.
The target of assay [14] is Homeobox protein Hox-A13 (Mus musculus) (UniProt Q62424). The assay is described as follows: disruptors of Hoxa13 oligonucleotide interaction – biochemical, fluorescence polarization, labeled oligonucleotide, primary screen (AID 1185). As to conditions: Hoxa13:DNA binding, 15 min, higher = more signal, called active from +8 up or from −8 down. Background: Fluorescence polarisation rises when a labelled molecule tumbles more slowly, as on binding a larger partner.

A short description of assay [15]: blockers of DNA damage checkpoint Chk1 activation – imaging, HeLa, hydroxyurea, phospho-Chk1 antibody, percent positive cells, primary screen (AID 1186). As to conditions: hydroxyurea-induced phospho-Chk1 immunofluorescence imaging, higher = more signal.
Assay [16] can be described thus: blockers of DNA damage checkpoint Chk1 activation – imaging, HeLa, hydroxyurea, phospho-Chk1 nuclear intensity, primary screen (AID 1187). As to conditions: hydroxyurea-induced phospho-Chk1 immunofluorescence imaging, higher = more signal.

The structures appear in SMILES notation. The source made the active and inactive calls. Unless noted, no rule for the calls is given here.

Chain of E3 ubiquitin-protein ligase XIAP (Homo sapiens) (P98170 whole entry, looked up, the tested form may be a part): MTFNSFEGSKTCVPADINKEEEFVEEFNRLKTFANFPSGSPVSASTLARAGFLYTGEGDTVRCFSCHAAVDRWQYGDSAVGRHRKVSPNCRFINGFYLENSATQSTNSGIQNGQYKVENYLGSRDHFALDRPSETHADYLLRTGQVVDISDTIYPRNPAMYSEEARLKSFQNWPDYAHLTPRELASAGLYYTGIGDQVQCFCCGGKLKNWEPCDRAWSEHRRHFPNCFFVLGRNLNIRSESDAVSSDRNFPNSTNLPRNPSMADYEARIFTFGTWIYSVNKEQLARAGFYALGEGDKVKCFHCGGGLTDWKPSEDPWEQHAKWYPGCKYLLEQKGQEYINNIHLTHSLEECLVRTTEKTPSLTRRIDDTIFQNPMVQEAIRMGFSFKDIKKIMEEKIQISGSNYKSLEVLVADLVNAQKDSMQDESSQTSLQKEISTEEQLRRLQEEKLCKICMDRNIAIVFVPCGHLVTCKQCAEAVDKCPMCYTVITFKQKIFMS
Chain of Dihydroorotate dehydrogenase (quinone), mitochondrial (Plasmodium falciparum (isolate 3D7)) (Q08210 whole entry, looked up): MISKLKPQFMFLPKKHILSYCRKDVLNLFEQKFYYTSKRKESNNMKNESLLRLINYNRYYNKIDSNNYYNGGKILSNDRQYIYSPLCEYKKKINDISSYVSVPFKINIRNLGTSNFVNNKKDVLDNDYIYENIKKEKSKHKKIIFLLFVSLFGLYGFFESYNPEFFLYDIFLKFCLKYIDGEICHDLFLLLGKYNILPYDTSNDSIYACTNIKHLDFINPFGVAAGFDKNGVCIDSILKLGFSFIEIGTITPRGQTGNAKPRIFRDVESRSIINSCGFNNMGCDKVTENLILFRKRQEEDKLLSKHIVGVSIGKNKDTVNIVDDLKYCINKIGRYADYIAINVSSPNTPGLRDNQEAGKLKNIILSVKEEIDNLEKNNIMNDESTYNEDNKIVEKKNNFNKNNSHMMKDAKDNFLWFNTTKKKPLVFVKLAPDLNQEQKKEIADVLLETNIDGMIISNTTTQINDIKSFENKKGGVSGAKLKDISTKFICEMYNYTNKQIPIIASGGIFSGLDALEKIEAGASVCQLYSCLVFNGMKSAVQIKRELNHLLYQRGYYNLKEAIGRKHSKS
Chain of Homeobox protein Hox-A13 (Mus musculus) (Q62424 whole entry, looked up): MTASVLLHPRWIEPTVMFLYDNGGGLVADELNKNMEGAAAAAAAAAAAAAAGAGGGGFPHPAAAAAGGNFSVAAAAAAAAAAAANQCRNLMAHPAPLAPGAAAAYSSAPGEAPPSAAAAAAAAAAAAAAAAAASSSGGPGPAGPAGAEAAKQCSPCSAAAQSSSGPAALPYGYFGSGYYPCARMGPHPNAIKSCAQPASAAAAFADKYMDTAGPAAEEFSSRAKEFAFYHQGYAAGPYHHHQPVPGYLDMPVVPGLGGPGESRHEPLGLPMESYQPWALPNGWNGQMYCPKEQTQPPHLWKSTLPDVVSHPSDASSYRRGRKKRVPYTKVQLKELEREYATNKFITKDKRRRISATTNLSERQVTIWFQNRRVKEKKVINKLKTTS

As to `COC(=O)[C@@]1(Cc2ccc(F)cc2)[C@H]2c3cc(C(=O)N4CCCC4)n(Cc4cc(F)cc5c4OCOC5)c3C[C@H]2CN1C(=O)c1ccccc1`, the z-score in assay [1] was -1.29; in assay [2] it was 1.9 (inactive); in assay [3] it was -0.931 (inactive); in assay [5], -0.25 (inactive); in [6] it was 1.31 (inactive); in assay [7], 0.462 (inactive). Also, the z-score is -1.11 (inactive) in assay [8]; -2.88 in [9]; -1.6 in assay [13]; -4.07 (inactive) in [14]; -0.142 (inactive) in assay [15]; -0.121 (inactive) in assay [16]. Also, the composite z-score was -0.224 (inactive) in assay [4], 0.334 in [10], 0.602 (inactive) in assay [11] and 0.53 in assay [12].

For `CCCCCC1=C2CNC(CC(C)C)(C(=O)OC)C=C2C(C)C1=O` (stereo not given), the z-score in assay [1] was -0.97; in assay [2], 0.153 (inactive); in [3] it was -1.2 (inactive); in assay [5], 0.383 (inactive); in assay [6] it was 0.915 (inactive); in assay [7], 0.0841 (inactive). Also, the z-score in assay [8] was 0.501 (inactive); in assay [9], -0.927; in assay [13], -0.282; in assay [14], -8.08 (active); in assay [15], 1.32 (inactive); in assay [16] it was 0.856 (inactive). Further, the composite z-score is -1.09 (inactive) in assay [4], 0.0907 in assay [10], 0.814 (inactive) in [11] and 0.176 in [12].

Regarding `C=CCNC(=O)[C@@H]1[C@H]2C(=O)O[C@H](c3ccccc3)[C@H](c3ccccc3)N2[C@H](c2ccc(OCCO)cc2)[C@@]12C(=O)Nc1ccc(C#CC3(O)CCCCCC3)cc12`, the z-score in [1] was -1.01; in assay [2], 0.933 (inactive); in assay [3], -2.37 (inactive); in assay [5] it was 2.09 (inactive); in assay [6], 1.16 (inactive); in [7] it was -0.347 (inactive). Also, the z-score in assay [8] was -0.797 (inactive); in assay [9] it was -2; in assay [13], -1.73; in [14], -1.92 (inactive); in assay [15], -0.0427 (inactive); in assay [16] it was -0.271 (inactive). Also, the composite z-score in assay [4] is 0.315 (inactive); in assay [10] it was -0.0095; in assay [11], 1.02 (inactive); in [12], 0.774.

On to `COc1cc(CO)cc(I)c1O[C@H]1C=C(C(=O)NCCO)C[C@@H](NC2CCCCCC2)[C@@H]1O`, for which the z-score was 0.371 in assay [1]; -4.02 (inactive) in assay [2]; 0.115 (inactive) in [3]; -0.896 (inactive) in assay [5]; 0.77 (inactive) in [6]; 0.901 (inactive) in [7]. Besides, the z-score in assay [8] is 0.12 (inactive); in assay [9], 0.215; in assay [13], -3.18; in assay [14], -7.19 (inactive); in [15] it was -0.75 (inactive); in assay [16], -1.01 (inactive). Moreover, the composite z-score in [4] is 1.11 (inactive); in assay [10], -0.11; in assay [11], 0.509 (inactive); in assay [12] it was 0.649.

`O=C(N1CCOCC1)[C@@]1(Cc2ccccc2)COC(c2ccc(OCCCO)cc2)=N1`: the z-score in assay [1] is -0.395; in [2], -3.37 (inactive); in assay [3], 0.13 (inactive); in assay [5], 0.565 (inactive); in [6] it was -0.428 (inactive); in [7], 1.26 (inactive). Also, the z-score in assay [8] is 0.284 (inactive); in assay [9], 1.15; in assay [13], -1.99; in assay [14], -5.19 (inactive); in [15], -0.42 (inactive); in [16], -0.504 (inactive). For the same compound, the composite z-score was -0.641 (inactive) in assay [4], 0.081 in assay [10], 0.509 (inactive) in assay [11] and 0.52 in assay [12].

Consider `COC(=O)[C@@]1(Cc2ccccc2)[C@H]2c3cc(C(=O)N(C)C)n(CCSC(=N)N)c3C[C@H]2CN1C(=O)c1ccccc1`, for which the z-score in [1] was -0.436; in assay [2], 1.36 (inactive); in assay [3], -0.399 (inactive); in assay [5] it was -0.0424 (inactive); in [6] it was 0.0986 (inactive); in [7], -0.456 (inactive). Also, the z-score was -0.295 (inactive) in assay [8]; -0.374 in assay [9]; -0.118 in [13]; -3.8 (inactive) in assay [14]; 0.835 (inactive) in [15]; 0.849 (inactive) in assay [16]. The composite z-score was 0.644 (inactive) in assay [4], -0.0592 in assay [10], -0.667 (inactive) in assay [11] and 0.903 in [12].

For `C=C(CCCC)/C(=C/C[C@H](OC(=O)c1ccncc1)c1ccccc1OCCO)c1cc(C(=O)OC)ccc1OC`, the z-score is -0.345 in [1]; 0.431 (inactive) in assay [2]; 0.531 (inactive) in assay [3]; 0.297 (inactive) in [5]; -0.3 (inactive) in [6]; 0.128 (inactive) in assay [7]. The z-score was 0.0401 (inactive) in [8]; 1.09 in assay [9]; -3.07 in assay [13]; -4.22 (inactive) in assay [14]; -1.15 (inactive) in assay [15]; -0.733 (inactive) in [16]. The composite z-score is -1.36 (inactive) in assay [4], -0.184 in [10], 0.578 (inactive) in assay [11] and 0.0792 in assay [12].

`COCCCNC(=O)[C@@]1(CCC(=O)OC(C)(C)C)COC(c2ccc(OCCCO)cc2)=N1`: the z-score in assay [1] is 1.18; in assay [2], -0.579 (inactive); in [3] it was 1.27 (inactive); in assay [5], -0.978 (inactive); in assay [6], -0.561 (inactive); in assay [7], 0.391 (inactive). In addition, the z-score in assay [8] was 0.624 (inactive); in assay [9] it was 0.928; in assay [13], -0.547; in [14], -5.74 (inactive); in [15] it was -0.0385 (inactive); in [16], 0.304 (inactive). Besides, the composite z-score is -0.176 (inactive) in [4], -0.0272 in [10], 0.192 (inactive) in [11] and 0.732 in assay [12].

`CCOC(=O)C[C@H]1[C@H](OC(=O)c2ccccc2-c2ccccc2)[C@@H](NC(=O)c2ccc3ccccc3c2)c2cc(OCCCO)ccc2N1C(=O)Cc1ccc(OC)cc1`: the z-score in assay [1] is -0.397; in assay [2] it was 0.118 (inactive); in [3], -0.142 (inactive); in [5], -0.283 (inactive); in assay [6], -0.899 (inactive); in [7], -0.516 (inactive). The z-score was -0.404 (inactive) in [8]; -0.0439 in assay [9]; 0.0063 in assay [13]; -2.79 (inactive) in assay [14]; -0.242 (inactive) in assay [15]; -0.189 (inactive) in assay [16]. In addition, the composite z-score in assay [4] is -0.0597 (inactive); in assay [10], 0.0711; in [11], 0.882 (inactive); in assay [12] it was -0.47.

On to `CC(=O)c1ccc(C(O)C2C=CC3C(=O)N(c4ccccc4)C(=O)C3N2Nc2ccc(C(C)C)cc2)cc1` (stereo not given), for which the z-score in assay [1] is -0.866; in assay [2], -0.829 (inactive); in assay [3], -1.44 (inactive); in [5], 0.503 (inactive); in [6] it was 0.677 (inactive); in assay [7] it was 0.481 (inactive). Also, the z-score in assay [8] is 0.463 (inactive); in assay [9], -0.721; in assay [13] it was -1.33; in assay [14], -2.09 (inactive); in [15] it was 0.0577 (inactive); in [16], -0.371 (inactive). Besides, the composite z-score in assay [4] is 0.774 (inactive); in assay [10] it was 0.102; in assay [11], 0.248 (inactive); in assay [12] it was 0.525.
